aSyn UTR act: Activators via SNCA 5'UTR binding, MLPCN. alpha-synuclein 5'UTR reporter, activators screen. activity score, % (tested at 7.5 µM), hits read low. hit rate 7.1% among 300,000. AID 1814, 2009; in the data active = activity score below about -60%
Numbers stand for hits; . = inactive. The list is a sample of the results.

SMILES	aSyn UTR act
COCCNC(=O)c1cc2oc3ccccc3c2n1C	-98.5
COc1ccc(N2CCN(C(=O)c3ccc4nc(N5CCCCC5)sc4c3)CC2)cc1	-192
CN1N=C2c3ccccc3CCC2C1c1ccc(Cl)cc1 (configuration not stated)	-101.2
COc1cccc(NC(=O)c2ccc(CN3CCc4ccccc4C3)cc2)c1	-104
O=C(Nc1nccs1)c1ccc(-c2ccc(F)cc2)o1	-260
O=C(Nc1cccc2nsnc12)c1ccc2c(c1)OCO2	-110
CC(=O)c1ccc(NC(=O)C2(c3ccccc3)CCOCC2)cc1	-118
Cc1ccc(-c2noc(CNc3ccccc3)n2)cc1	-78
CCOc1ccc(C(=O)Nc2ncccc2Cl)cc1	-116.4
CSc1ccc(/C=C/C(=O)c2ccc(O)cc2)cc1	-172
COc1ccc(NC(=O)c2cc3ccccc3oc2=O)c(OC)c1	-113
Cc1ccc(C(=O)CSc2nnc(C)s2)cc1	-85
c1ccc(-n2ncc3c(NCc4ccco4)ncnc32)cc1	-251.8
N#C/C(=N\Nc1ccc(Cl)cc1)C(=N)N1CCCCC1	-101
CCn1c2ccccc2c2cc(NC(=O)CSc3nnc(-c4cccc(C)c4)o3)ccc21	-62.7
CCCCn1cnc2sc(-c3ccccc3)cc2c1=O	-213
Cc1ccc(NNc2c(C)nc3ccccc3nc2=O)cc1	-112
COc1cc(NC(=O)c2cc3nc(C)cc(C)n3n2)c(OC)cc1Cl	-214
CCc1ccc(/C=C2\SC(=S)N(CCCC(=O)Nc3ccccn3)C2=O)cc1	.
Cc1nn(-c2ccccc2)c(/N=C/c2ccccc2O)c1-c1ccccc1	-176
O=C(Nc1cccc(O)c1)c1noc2c1CCCCC2	.
O=C(Nc1ccc(Cl)cc1Cl)c1ccc2ncsc2c1	-177
CC(C)(C)N(Cc1ccccc1)C(=O)CN1C(=O)c2ccccc2C1=O	-97
COc1ccc(NC(=O)Nc2cccc(Cl)c2Cl)c(OC)n1	-71.9
Cc1ccc(-c2nn(-c3ccccc3)cc2C(=O)Nc2ccc(C)c(S(=O)(=O)N3CCOCC3)c2)cc1	-110
SMILES	aSyn UTR act
COc1cccc2c1OC1(CCN(C(C)C)CC1)N1N=C(c3cccnc3)CC21 (configuration not stated)	-78.4
CSc1nc2ccc3nc(NC(=O)c4cccs4)sc3c2s1	-370
CCOC(=O)c1cnc2cc3c(cn2c1=O)CCCC3	-132
Cc1cc(C(=O)CN2C(=O)C(=O)N(Cc3ccccc3)C2=O)c(C)n1-c1ccc2c(c1)OCCO2	-74
O=C(Nc1ccc(OC(F)F)c(Cl)c1)c1ccccn1	-92
O=C(Nc1ccccc1)c1cnc[nH]1	-68
CCCC(=O)NC(c1ccc(C(C)C)cc1)c1ccc2cccnc2c1O (configuration not stated)	.
CC(C)c1cc2c(c(O)c1O)[C@@]13CCCC(C)(C)C1CC2OC3=O (some centres not stated)	-126
CC(C)(C)n1nc(-c2ccc(F)cc2)c2c(N)ncnc21	.
CCNC(=O)O/N=C(\C)c1sc(-c2ccccc2)nc1C	-134.5
N#Cc1ccccc1NC(=O)c1ccc(-c2ccccc2Cl)o1	-128
COc1cc(/C=N/N=C2/NC(=O)C(CC(=O)O)S2)ccc1OCc1cccc(Cl)c1 (configuration not stated)	-184.9
C=CCNC(=O)Cn1nnc(-c2ccc(-c3ccc(OC)cc3)cc2)n1	-128.7
CC(C)(C)NC(=O)N1CCN(c2nc(-c3ccccc3)ns2)CC1	-118.9
CCOC(=O)c1sc(=NC(=O)/C=C/c2ccccc2)n(C)c1C	-111
N#C/C(=C/c1ccc(N2CCCCCC2)o1)c1ccc(F)cc1	-110.7
COc1ccc(-c2nn(-c3ccccc3)cc2/C=N/NC(=O)c2cccc(S(=O)(=O)Nc3ccccc3Cl)c2)cc1	-77.5
COc1ccccc1/C=N\Nc1ccccc1[N+](=O)[O-]	-91
Cc1ccc(/C=C/C(=O)c2cc(Br)ccc2OC(=O)c2ccco2)cc1	-94.2
CN(C)/C=N/c1c(C#N)cnn1-c1nc2ccccc2s1	-96.1
CCOC(=O)C1=C(N)n2c(s/c(=C/c3ccco3)c2=O)=C(C(=O)OC)C1c1ccco1 (configuration not stated)	-65.6
COc1ccc(NC(=O)c2cc3c(-c4ccc(OC)c(OC)c4)nn(C)c3s2)cc1OC	-69.6
O=C(NNC(=O)c1ccc(O)cc1O)c1ccc(Cl)cc1	-72
S=C(c1ccc(-c2cccc(Cl)c2)o1)N1CCCCC1	-111
CC(C(=O)N(C)C1CCS(=O)(=O)C1)N1C(=O)/C(=C/c2cccs2)SC1=S (configuration not stated)	-83
SMILES	aSyn UTR act
O=[N+]([O-])c1ccc2cn(-c3ccccc3)nc2c1	-200
O=C(Nc1ccccc1O)c1ccc(NS(=O)(=O)c2cccc3cccnc23)cc1	-605
COc1ccccc1C(=O)NC(=Nc1nc2ccccc2o1)NC(=O)c1ccccc1OC	-91.6
Cc1cccc2c1-c1sc(C(=O)NCCCN3CCCC(C)C3)cc1CO2 (configuration not stated)	.
COc1ccc(-c2nc3ccccc3n2OC(C)C(=O)O)cc1 (configuration not stated)	-196
NNc1ccc(Cl)c(C(=O)O)c1	-180.0
COc1ccc(-c2cc3nc4ccccc4n3c(N)c2C#N)cc1	-128
C/C(=N\NC(=O)c1ccncc1)c1ccc(NC(=O)c2ccc(Cl)cc2)cc1	-116
CCn1c2ccccc2c2cc(NC(=O)N3CCOCC3)ccc21	-83.9
c1cncc(-c2noc(CC3CCCCC3)n2)c1	-87
Cc1ccc2nc(-c3ccc(SCC(=O)N4CCc5ccccc54)nc3)[nH]c2c1	-388
COCCNc1c(-c2ccc(O)cc2)nc2ccc(Cl)cn12	-69
COc1ccc2nc(/N=C(\N)NC(=O)C(C)(C)C)nc(C)c2c1	-85
c1cnc2c(SCc3ccc(-c4nnco4)cc3)cccc2c1	-82
CS(=O)(=O)Nc1ccccc1C(=O)N1CCN(c2ccccc2)CC1	-73
O=C(Nc1ccc2c(c1)COC2=O)c1ccc(Cl)c(Cl)c1	-143.1
CCOC(=O)N/N=C/c1cn(Cc2ccc(Cl)cc2)c2ccccc12	.
CCC(=O)Nc1cccc(NC(=S)NC(=O)c2ccc(C)cc2)c1	-156.4
COc1ccc(C(=O)NCCS(=O)(=O)NCCc2ccccc2)cc1	-72
N#Cc1ccccc1COc1ccc(/C=C/C(=O)O)cc1	.
O=C(Nc1ccc(NC(=O)C2CCCCC2)nc1)c1cccs1	-123.6
O=C(/C=C/c1c(F)cccc1Cl)Nc1ncccn1	-228
O/N=C/c1ccc(OCc2ccccc2)c(Cl)c1	-104.4
COc1cc(NC(=O)C/C(C)=N/NC(=O)Cc2ccccc2)c(OC)cc1Cl	-68.8
O=C(Nc1ccc([N+](=O)[O-])cc1)c1cc(Cl)sc1Cl	-75.7
SMILES	aSyn UTR act
CCOc1ccccc1CNC(=O)c1cc2oc3ccccc3c2n1C	.
N/C(=N\c1nc2ccccc2o1)NC(=O)c1ccccc1F	-198
Cc1ccnc(NC(=O)c2ccc(Br)s2)c1	-115
CCOC(=O)Nc1nc(-c2ccccc2)c(C(=O)c2ccccc2)s1	.
Cc1c(C(=O)Nc2cc(F)ccc2F)sc2nc3n(c(=O)c12)CCCCC3	-118
CCCCCc1nc2c(=O)[nH]c3ccccc3c2o1	-78
COc1ccc(N2C(N)=NC(N)=NC2(C)C)cc1	.
O=C(NC(Nc1nc2ccc([N+](=O)[O-])cc2s1)(C(F)(F)F)C(F)(F)F)c1cccnc1	.
CC(C)c1ccc(NC(=O)C2CC3CCC2C3)cc1 (configuration not stated)	-197
CCCc1nc(-c2ccc(-c3ccc(F)cc3)cc2)no1	-145
